# Source: PubChem BioAssay (National Center for Advancing Translational Sciences (NCATS))
# Shown are actives, neighbours in structure and some others; about 8.1% of the full set was active somewhere.
# ClpP mod – qHTS Assay for Activators of ClpP; actives 1.9% (n = 340,000); ATP-dependent Clp protease proteolytic subunit (Bacillus subtilis (strain 168)), P80244; Potency, µM (top dose mostly 57.5 µM), inactives show at the highest dose activity change, negative = active; AID 651965, 2013; purified B. subtilis ClpP, FRET peptide cleavage, 20 min; active means well fitted falling curve with a large enough effect; inconclusive means small, poorly fitted or top-dose-only effect; inactive means no such curve, though single readings can be large or run the other way; further: the source files actives as falling curves though it sought activators and does not explain the sign; nearly all actives have a fitted effect of over 65% in size
#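 ClpP 10 microg/mL final, pH 8 Tris/KCl buffer with BSA, glycerol, Tween-20; compound pinned in; FRET-FV substrate; RT 20 min; Ex320/Em430; ΔFRET vs ADEP 5.8 microM, DMSO, no enzyme.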
# RORgamma inh – blocks mouse ROR gamma transcriptional activity; Drosophila S2 Gal4-RORgamma UAS-luciferase reporter, 20 h; AID 2551; actives 5.4% (n = 310,000); Potency, µM (titrated, usually from 53.6 µM), for the others: at the highest dose activity change, negative = inhibition, most hits filed as inhibitors; further: on the % scale 0 is the no-effect control and ±100 the full control effect; nearly all actives have a fitted effect of over 60% in size
# Target sequence (P51450 whole entry, looked up, the tested form may be a part): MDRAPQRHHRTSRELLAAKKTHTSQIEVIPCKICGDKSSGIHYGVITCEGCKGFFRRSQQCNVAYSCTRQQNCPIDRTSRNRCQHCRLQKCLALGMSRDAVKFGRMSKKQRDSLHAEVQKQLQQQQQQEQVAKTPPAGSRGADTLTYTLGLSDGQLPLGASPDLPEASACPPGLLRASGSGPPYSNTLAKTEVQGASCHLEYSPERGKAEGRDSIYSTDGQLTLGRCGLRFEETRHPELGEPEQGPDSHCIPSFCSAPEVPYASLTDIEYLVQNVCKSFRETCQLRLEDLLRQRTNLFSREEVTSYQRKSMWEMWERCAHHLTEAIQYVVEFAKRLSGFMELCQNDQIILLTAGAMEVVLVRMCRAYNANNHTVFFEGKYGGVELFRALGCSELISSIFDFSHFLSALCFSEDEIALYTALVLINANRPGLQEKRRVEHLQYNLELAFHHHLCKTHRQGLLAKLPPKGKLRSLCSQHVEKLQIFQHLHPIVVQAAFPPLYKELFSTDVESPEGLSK
#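 In this cell-based reporter format, copper sulfate (700 uM final) drives Gal4–ROR gamma fusion expression from a metallothionein promoter in Drosophila Schneider cells; compounds preincubated 1 hr, reporter read after 20 hr at ambient temperature.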
# Sfp PPTase inh – inhibitors of Bacillus subtilis Sfp phosphopantetheinyl transferase; Biochemical Sfp PPTase activity, qHTS; Potency, µM, for the others: largest response in the series, negative = inhibition, most hits filed as inhibitors; actives 3.5% (n = 310,000); AID 1490;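 further: the enzyme is Sfp with the accession as filed and its product quenches rhodamine fluorescence; 0% = enzyme reaction without inhibitor and -100% = no enzyme wells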
#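 Buffer: 50 mM Hepes-Na pH 7.6, 10 mM MgCl2, 0.01% Nonidet P-40, 0.01% BSA. Enzyme 15 nM, pre-exposed to compound 15 min; substrates then added and fluorescence change tracked over 30 min.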
# PINK1 modulator – modulators of PINK1 expression. PINK1 immunofluorescence, high-content cytometry, 24 h. Potency, µM (titrated, usually from 76.6 µM), for inactives: at the highest dose activation (PINK1 increase), hits mostly activators. actives 0.2% (n = 410,000). AID 624263; active means well fitted activation curve with a large enough effect; inconclusive means small, poorly fitted or top-dose-only effect; cell line not stated here; further: % of control where 0% means no effect; nearly all actives have a fitted effect of over 65% in size
#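 Compound titrations (5 concentrations, 24 h) on a stable cell line; DMSO and CCCP controls. Endpoint: fixed-cell PINK1 immunofluorescence with mitochondrial, cell and nuclear markers, scanned by microplate cytometer.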
# Epigenetic derep – derepresses silenced GFP reporter in murine cells; AID 1865; murine LDR cells, GFP reporter derepression, 30 h; Potency, µM (doses to about 53.9 µM), for inactives: top-dose GFP activation, usual class: activators; actives 0.2% (n = 280,000); further: % of control where 0% means no effect; nearly all actives have a fitted effect of over 60% in size
#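 Murine LDR cells carrying a silenced, genomically integrated CMV-driven GFP reporter were exposed to compound for 30 hours at 37 C. After PBS washes, GFP-positive cells (20–120 um objects) were counted by laser-scanning microplate cytometry.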
# VP16 counter – Gal4-VP16 reporter inhibition counter-screen; Drosophila S2 Gal4-VP16 UAS-luciferase, luminescence, 20 h; Potency, µM (highest dose often 53.6 µM), for the others: top-dose activity, negative = inhibition, most hits filed as inhibitors; actives 3.5% (n = 310,000); AID 2546;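 further: Gal4-VP16 expression switched on by copper sulfate through the metallothionein promoter; on the % scale 0 is the no-effect control and ±100 the full control effect; nearly all actives have a fitted effect of over 50% in size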
# The depositor's hits bear a star; ? = inconclusive; / = no result given; [ ] = another dose, or the depositor's remark. Unless noted, the call rests on the fitted dose curve; in most records, active means well fitted curve in the direction sought with a large enough effect; inconclusive means small, poorly fitted or top-dose-only effect, or another doubt; inactive means no such curve, though single readings can be large; an effect the other way counts as inactive or inconclusive. Potency means the concentration at half of the fitted maximal effect.
SMILES,ClpP mod,RORgamma inh,Sfp PPTase inh,PINK1 modulator,Epigenetic derep,VP16 counter
O=c1c2ccccc2nc2c3ccccc3cnn12,?,-15%,7%,-2%,1%,12%
Cc1ccc(CNC(=O)c2cc3sccc3n2Cc2ccc(Cl)cc2)cc1,?,/,/,6%,-3%,/
COCCN(CCOC)C(=O)c1ccc(Cc2nc3ccccc3[nH]2)cc1,/,/,/,/,-2%,/
S=c1nc(C2COc3ccccc3O2)[nH][nH]1 (stereo not drawn),/,13µM*,22µM*,0%,0%,17%
CCCCCCCCCC(=O)N/N=C(\C)c1cccnc1,1%,?,9%,0%,1%,?
COc1ccc(NC(=O)c2ccco2)cc1NC(=O)c1cc(OC)c(OC)c(OC)c1,1%,/,/,1%,0%,/
CCCCn1c(=O)n(CC(=O)Nc2c(CC)cccc2CC)c(=O)c2c1nc(CO)n2CCC,-1%,7.1µM*,11%,3%,-6%,-2%
Cc1cc(I)ccc1Nc1nc(NCCN2CCOCC2)nc(N2CCOCC2)n1,0%,/,/,0%,/,/
Nc1nc2c(s1)C(=O)CC(c1ccccc1)C2 (stereo not drawn),-1%,12%,45µM*,-2%,1%,1%
CC(C)(C)OC(=O)N1CCC(c2c(C(=O)N3CCN(c4ccccn4)CC3)cnn2-c2ccccc2Cl)CC1,?,/,/,1%,5%,/
CCc1cnc2c(c1SCC(=O)Nc1cc(Cl)ccc1OC)c(=O)n(C)c(=O)n2C,0%,/,/,7%,2%,/
CCOc1ccc(CC(=O)Nc2sc(Cc3ccccc3)cc2C(N)=O)cc1OCC,?,26%,28µM*,1%[38.3 µM],1%,7%
O=C(NCc1cccs1)c1nn(-c2ccccc2Cl)nc1CO,1%,/,/,0%,6%,/
CC(C)c1ccc(NC(=S)Nc2cccc3ccccc23)cc1,4%,3.5µM*,-2%,11%,/,7.1µM*
O=C(Cn1c(=O)n(CC2CCCO2)c(=O)c2ccccc21)Nc1cccc(Cl)c1 (stereo not drawn),-11%,/,/,2%,0%,/
Cc1ccc2nc(NC(=O)c3ccc(-c4nc5ccccc5s4)s3)sc2c1,-8%,7.9µM*,24%,5%,1%,6%
N#CCSc1n[nH]c2nc3c(c(=O)n12)C1(CCCC1)Cc1ccccc1-3,16µM*,-14%,89µM*,-1%,-6%,-1%
CCOC(=O)c1ccccc1NC(=O)Cn1c(=O)n(-c2ccc(CC)cc2)c(=O)c2c(C)c(C(=O)N(C)C)sc21,-5%,/,/,0%,1%,/
CCc1nnc2c3ccccc3nc(Nc3ccc(C(C)=O)cc3)n12,-5%,/,/,10%,0%,/
CCc1nn(CC(=O)NCCc2ccc(OC)cc2OC)c(=O)c2cc3c(OC)cccc3n12,?,/,/,1%,0%,/
CCOc1cccc(C(=O)NC(=S)Nc2cccnc2)c1,10%,14µM*,45µM*,-2%,-2%,?
CCc1ccccc1NC(=O)c1cc(S(=O)(=O)N2CCc3ccccc32)ccc1F,0%,/,/,1%,5%,/
CCCC(=O)NC(c1ccc(OC)cc1)c1c(O)ccc2ccccc12 (stereo not drawn),/,2%,-5%,15%,/,6%
COc1cccc(C(c2sc3nc(-c4ccco4)nn3c2O)N2CCC(C)CC2)c1 (stereo not drawn),1%,/,/,9%,-2%,/
COC(=O)c1ccc(NC(=S)Nc2ccccc2)cc1,1%,11%,3%,0%[38.3 µM],-8%,-2%[0.365 µM]
SMILES,ClpP mod,RORgamma inh,Sfp PPTase inh,PINK1 modulator,Epigenetic derep,VP16 counter
Cc1c(NC(=O)c2ccc(Cl)cc2)cc(C(C)C)c(O)c1S(=O)(=O)c1ccccc1,-1%,/,/,0%,1%,/
COC(=O)Cn1c(CN(C)Cc2ccccc2)nc2c1c(=O)n(C)c(=O)n2C,1%,?,11%,2%,/,13µM*
Cc1ccn2c(NC3CCCCC3)c(-c3cccc(SC4CCCCC4)c3)nc2c1,?,/,/,20µM*,/,/
Cn1c2ccccc2c2cc(C(=O)NNC(=O)CCl)sc21,/,14µM*,10%,0%,1%,-28%
C#CCOc1c(Br)cc(/C=C2/C(=O)ON=C2C)cc1OCC,2%,-3%,-68%,-2%,/,?
CC(/C=C/c1ccccc1)=N\NC(=O)c1ccc2c(c1)OCCO2,-4%,13µM*,13%,5%,-8%,?
